Only a selection was taken, and hits are over-represented in it overall.
JMJD2E inh: inhibitors of human JMJD2E histone demethylase. AID 2147. B2RXH2. Potency, µM (titrated, usually from 57.1 µM), inactives show top-dose activity change, negative = inhibition, usual class: inhibitors. hit rate 1.6% among 230,000. JMJD2E catalytic domain, FDH-coupled NADH fluorescence (FDH is formaldehyde dehydrogenase);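 note: 0% = wells with enzyme and -100% = buffer wells without enzyme; nearly all actives have a fitted effect of over 50% in size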
Target sequence (B2RXH2 1-337 limits assumed): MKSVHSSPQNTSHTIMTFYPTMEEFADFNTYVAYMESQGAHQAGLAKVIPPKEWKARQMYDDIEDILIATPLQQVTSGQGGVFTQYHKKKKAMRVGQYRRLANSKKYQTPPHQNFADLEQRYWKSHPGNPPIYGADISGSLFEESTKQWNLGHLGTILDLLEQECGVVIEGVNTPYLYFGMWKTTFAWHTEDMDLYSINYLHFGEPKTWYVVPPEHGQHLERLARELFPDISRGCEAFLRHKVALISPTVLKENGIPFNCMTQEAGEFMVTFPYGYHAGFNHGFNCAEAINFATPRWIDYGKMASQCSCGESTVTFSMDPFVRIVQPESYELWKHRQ
GCN5L2 inh: inhibitors of human GCN5L2 histone acetyltransferase. Q92830. GCN5L2 HAT assay, ThioGlo1 CoA-SH fluorescence. Potency, µM (series often up to 58.9 µM), inactives show at the highest dose activity change, negative = inhibition, actives largely listed as inhibitors. hit rate 0.21% among 390,000
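qHTS, 1536-well. 20nM enzyme, pH 7.5 HEPES/EDTA/Tween-20 buffer; 15 min compound preinc., RT. Start: 75uM H3(1-25), 70uM AcCoA, 50uM ThioGlo1. Read Ex340/Em540 at t=0 (autofluorescence flag) and t=20 min.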
APE1 inh: inhibitors of human APE1 endonuclease. recombinant APE1, TAMRA/BHQ-2 abasic DNA cleavage fluorescence. Potency, µM (top dose mostly 65.8 µM), for the others: at the top dose activity change, negative = inhibition, usual class: inhibitors. hit rate 0.35% among 350,000. AID 2517;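 note: plate controls were vehicle for no effect and reference inhibitor for full effect; nearly all actives have a fitted effect of over 55% in size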
Target sequence (P27695 whole entry, looked up): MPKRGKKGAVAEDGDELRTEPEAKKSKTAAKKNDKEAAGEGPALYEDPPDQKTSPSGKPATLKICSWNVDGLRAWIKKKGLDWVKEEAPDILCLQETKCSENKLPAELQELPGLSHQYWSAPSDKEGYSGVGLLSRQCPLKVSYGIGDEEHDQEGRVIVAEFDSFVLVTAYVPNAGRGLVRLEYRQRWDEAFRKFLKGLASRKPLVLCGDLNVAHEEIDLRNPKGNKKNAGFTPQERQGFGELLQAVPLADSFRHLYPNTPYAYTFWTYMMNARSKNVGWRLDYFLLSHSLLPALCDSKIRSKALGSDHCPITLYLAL
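Endonuclease cleavage of a quenched abasic-site DNA duplex (50 nM) by APE1 (0.75 nM) was tracked by TAMRA dequenching. Compounds were preincubated with enzyme 15 min at room temperature; data normalized to buffer-only and DMSO wells plus NSC13755 control.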
BLM helicase inh: Bloom syndrome helicase (human) inhibition; P54132; recombinant BLM DNA unwinding, fluorescence dequenching; Potency, µM (doses to about 56.1 µM), for the others: at the top dose activity change, negative = inhibition, actives largely listed as inhibitors; hit rate 0.2% among 350,000;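 note: plate controls were vehicle for no effect and no enzyme for full effect; nearly all actives have a fitted effect of over 35% in size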
TDP1 inh: blocks human tyrosyl-DNA phosphodiesterase 1. Q9NUW8. recombinant TDP1, AlphaScreen DNA substrate cleavage. Potency, µM (series often up to 130 µM), for the others: at the top dose activity change, negative = inhibition, actives largely listed as inhibitors. hit rate 0.28% among 350,000; note: nearly all actives have a fitted effect of over 40% in size
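Steps: enzyme plus compound, 15 min RT; add biotin/phosphotyrosine-FITC oligonucleotide (15 nM final), react 5 min; add donor/acceptor beads (10 ug/ml final), 10 min; read AlphaScreen. Tdp1 at 1 nM final.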
RECQ1 inh-1: blocks DNA unwinding by human RECQ1; P46063; RECQ1 DNA unwinding, red fluorescence kinetic read; Potency, µM (highest dose often 57.3 µM), for inactives: at the top dose activity, negative = inhibition, hits mostly inhibitors; hit rate 0.54% among 240,000;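 note: plate controls were vehicle for no effect and no enzyme for full effect; nearly all actives have a fitted effect of over 30% in size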
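50 nM RECQ1T1 preincubated 15 min with compound in Tris pH 8.0 buffer with MgCl2, DTT, Tween-20 and 2.5 ug/ml poly(dI-dC); started with 200 nM TAMRA/BHQ-2 forked duplex and 2 mM ATP. Unwinding read as fluorescence (525/598 nm), two reads 2 h apart.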
RECQ1 conf: confirmation of human RECQ1 helicase inhibitors; AID 2708; shares compounds with RECQ1 inh-1; RECQ1 helicase DNA unwinding, fluorescence; hit rate 28% among 610; Potency, µM (highest dose often 229 µM), for inactives: at the highest dose activity change, negative = inhibition, most hits filed as inhibitors; note: nearly all actives have a fitted effect of over 45% in size
RECQ1 ADP FP: displaces ADP in a fluorescence polarization counter-screen for RECQ1 hits; shares compounds with RECQ1 inh-1; ADP fluorescence polarization displacement counterscreen; Potency, µM (top dose mostly 228 µM), inactives show at the top dose activity change, negative = inhibition, usual class: inhibitors; hit rate 27% among 530; note: nearly all actives have a fitted effect of over 45% in size
RECQ1 inh-2: blocks human RECQ1 DNA unwinding | AID 504841 | Potency, µM (titrated, usually from 119 µM), for inactives: at the top dose activity, negative = inhibition, actives largely listed as inhibitors | hit rate 15% among 1,100 | recombinant RECQ1 DNA unwinding, red fluorescence | shares compounds with RECQ1 inh-1; note: nearly all actives have a fitted effect of over 50% in size
Numbers without * were called inactive; i = inactive; ? = inconclusive; / = no result given; [ ] = dose if it differs, or a comment. Unless noted, calls come from the whole dose curve; as a rule, active = well fitted curve in the direction sought with a large enough effect; inconclusive = small, poorly fitted or top-dose-only effect, or another doubt; inactive = no such curve, though single readings can be large; an effect the other way counts as inactive or inconclusive. Unless noted, % is set by controls: 0 for no effect and ±100 for the full control effect; potency is the fitted concentration of half-maximal effect.

SMILES	JMJD2E inh	GCN5L2 inh	APE1 inh	BLM helicase inh	TDP1 inh	RECQ1 inh-1	RECQ1 inh-2	others
Nc1ccccc1OC1=NS(=O)(=O)c2ccccc21	/	/	/	/	1.7%	/	/
Cc1c(NC(=O)COC(=O)c2ccc(O)cc2)c(=O)n(-c2ccccc2)n1C	/	-5.7%	-4.2%	/	1.4%	/	/
CONC(=O)C[C@@H](C#N)NC(=O)[C@@H]1CCCN1C(=O)[C@@H](NC(=O)c1ccc(N)c(Cl)c1)C(C)(C)C	/	/	/	/	-5.9%	/	/
CC1CS(=O)(=O)CCN1/N=C/c1ccc([N+](=O)[O-])o1 (stereo unspecified)	/	/	1.1%[21 µM]	/	/	/	/
Cc1ccc2nc(-c3ccc(N=Nc4cc(S(=O)(=O)O)c5ccccc5c4O)cc3)sc2c1S(=O)(=O)O	/	/	/	/	-7.0%	/	/
CC(=O)Nc1cccc(S(=O)(=O)Nc2ccc(C)c(C)c2)c1	/	/	/	/	0.8%	/	/
Cn1nc(-c2ccncc2)nc2c(=O)n(C)c(=O)nc1-2	/	/	/	/	3.9%	/	/
CC(C)(C)n1ncc2c(=O)n(Cc3cccc(Cl)c3Cl)cnc21	/	/	19.9%	/	/	/	/
Cc1[nH]c(=O)c(C(=O)/C=C/c2ccccc2F)c2c1CCCC2	-8.1%	-6.9%	13.0%	-7.1%	2.0%	31.6µM*	?
CCCCNC(=O)c1ccc(Cn2c(=S)[nH]c3c([nH]c4ccc(OC)cc43)c2=O)cc1	?	3.6%	-0.4%	-0.4%	-1.1%	-4.5%	/
Cc1ccc(-n2c(C)cc(/C=N/NC(=O)CC3(C)OCCO3)c2C)c(C)c1	-29.4%	3.7%	-2.8%	0.2%	5.0%	-2.2%	/
O=C(NCc1ccccc1Cl)c1ccc(NC(=O)N2CCSc3ccccc32)cc1	/	-0.4%	/	-4.0%	-2.5%	/	/
CCCN1C(=O)/C(=C/C=C2\N(CC)c3ccccc3C2(C)C)SC1=S	8.9%	-6.1%	-3.1%	-4.6%	7.8%	i	/
CCCCn1c(CCC(=O)O)nc2cc(S(=O)(=O)N(CC)CC)ccc21	-0.6%	-4.9%	-1.9%	-4.1%	3.7%	-24.9%	/	RECQ1 conf=89.1µM*;RECQ1 ADP FP=10.7%
CCn1c(SC(C)C(=O)O)nc2sc3c(c2c1=O)CCC3 (stereo unspecified)	-9.6%	-13.5%	?	-10.0%	11.2µM*	?	?
Cc1ccc(/C=C/C(=O)NCc2ccccn2)o1	-22.6%	-23.7%	?	?	14.1µM*	?	17.8µM*
Cc1cc(C(=O)OCC(=O)NC2CCCCC2C)c2ccccc2n1 (stereo unspecified)	/	-0.2%	-10.6%	/	-0.2%	/	/
CCN(CC)C(=O)c1cn(CCC#N)nc1-c1ccc(F)cc1	5.7%	-1.0%	?	-0.3%	0.0%	39.8µM*	3.1%
O=C(N/N=C/c1cccc(NC(=O)c2ccc(Cl)cc2)c1)c1ccc(O)cc1	-5.1%	-19.5%	?	-0.6%	/	17.8µM*	/	RECQ1 conf=112µM*;RECQ1 ADP FP=19.3%[91.9 µM]
Nc1cc(=O)[nH]c(SCC(=O)N2N=C(c3ccc(Cl)cc3)CC2c2ccco2)n1 (stereo unspecified)	4.5%	-6.2%	1.9%	-2.6%	4.8%	?	-49.3%
CCN(CC)c1ccc(/C=N/OCC(=O)Nc2cccc(C)c2)cc1	?	-7.8%	4.3%	-5.6%	6.7%	?	56.2µM*
O=C(CSc1ccc(Cl)cc1)N1CCN(c2c(Cl)cccc2[N+](=O)[O-])CC1	-0.7%	-2.5%	-3.9%	-10.5%	4.0%	8.91µM*	-27.4%	RECQ1 conf=-6.0%[114 µM];RECQ1 ADP FP=-4.3%[91.9 µM]
CN(C)S(=O)(=O)c1ccc2c(c1)nc(CCC(=O)O)n2C	-3.9%	-1.1%	14.6%	-5.0%	4.8%	-9.2%	/	RECQ1 conf=19.6%;RECQ1 ADP FP=100µM*
O=S1(=O)N=C(Oc2ccccc2Br)c2ccccc21	/	/	/	/	3.3%	/	/
O=C1c2ccccc2C(=O)N1CC1c2ccccc2CCN1S(=O)(=O)c1cnc[nH]1 (stereo unspecified)	-5.8%	1.7%	2.4%	2.7%	3.3%	-2.9%	/
SMILES	JMJD2E inh	GCN5L2 inh	APE1 inh	BLM helicase inh	TDP1 inh	RECQ1 inh-1	RECQ1 inh-2	others
CCC(=O)Nc1ccc(OCc2cc(C3Nc4ccccc4C(=O)N3Cc3ccccc3)ccc2OC)cc1 (stereo unspecified)	/	/	/	/	1.0%	/	/
CN(C)c1ccc(-c2nc(NC3CCNCC3)c3ccccc3n2)cc1	?	-23.1%	?	?	-4.2%[56.1 µM]	?	20µM*
Cn1cnnc1Sc1ccc(C(=O)OCC(=O)Nc2ccccc2)cc1[N+](=O)[O-]	4.8%	-3.5%	-1.9%	4.5%	-1.1%	-15.4%	/
Cc1cc(C(=O)CSc2nnc(-c3ccco3)o2)c(C)n1CC1COc2ccccc2O1 (stereo unspecified)	?	-9.7%	?	-9.0%	-5.2%	31.6µM*	-10.1%
O=c1c2c(-c3ccco3)csc2nc(SCc2cn3cccnc3n2)n1-c1ccccc1	?	-9.4%	-1.7%	-11.2%	-4.0%	12.6µM*	-22.5%
c1ccc(-n2cnnc2SCc2cn3cccnc3n2)cc1	?	-17.2%	2.4%	-1.3%	4.7%	i	/
Cc1ccc(-c2c(C(=O)N/N=C/c3cccnc3)nnn2-c2nonc2N)cc1	/	-2.4%	25.2%	-1.6%	0.6%	/	/
O=C(Nc1nc2cc3c(cc2s1)OCCO3)c1ccncc1	-9.3%	-10.7%	2.0%	4.7%	5.1%	13.6%	/
N/C(=N\OC(=O)c1cccs1)c1cccc([N+](=O)[O-])c1	6.6%	-5.8%	12.8%	-7.4%	-1.3%	44.7µM*	-7.5%
Cc1ccc(S(=O)(=O)N2CCc3ccccc3C2CN2C(=O)c3ccccc3C2=O)cc1 (stereo unspecified)	-5.3%	-6.9%	9.6%	-8.6%	0.0%	31.6µM*	-13.5%

Compound activity deposited in PubChem BioAssay by National Center for Advancing Translational Sciences (NCATS).
